By Inhibition is commonly meant the share of the control response that was lost under treatment. Low values mean little suppression, high ones strong suppression.

Type in all cases: functional
In assay [1] the test system is Plasmodium falciparum. Briefly: GSK_TCMDC: Inhibition of Plasmodium falciparum 3D7 in whole red blood cells, using parasite LDH activity as an index of growth. Test compounds present at 2uM.
In assay [2] the test system is Plasmodium falciparum. Briefly: GSK_TCMDC: Inhibition of Plasmodium falciparum Dd2 in whole red blood cells, using parasite LDH activity as an index of growth. Test compounds present at 2uM.
Another assay relates to HepG2. Briefly: GSK_TCMDC: Percent inhibition of human HepG2 cell line. Test compounds present at 10uM.

Take `Cl.NOCCCCOc1ccccc1`: the Inhibition is 99% in the assay with Plasmodium falciparum [1], 2% with Plasmodium falciparum [2] and 12% in the assay with HepG2.

For `O=C(Nc1ccc(Oc2ccc(OC(F)(F)F)cc2)cc1)c1ccco1`, the Inhibition in the assay on Plasmodium falciparum [1] came to 90%; in the assay with Plasmodium falciparum [2], 71%; in the assay on HepG2 it was 5%.

Turning to `O=C(Cc1ccc(Cl)cc1)NC1CCN(c2ccnc3cc(Cl)ccc23)C1.O=C(O)C(F)(F)F` (stereo not given), the Inhibition with Plasmodium falciparum [1] was found to be 82%; with Plasmodium falciparum [2], 99%; in the assay with HepG2, 13%.

With `CS(=O)(=O)Nc1cccc(-c2cnc3[nH]cc(-c4ccc(C(=O)O)cc4)c3c2)c1`, the Inhibition was found to be 98% with Plasmodium falciparum [1], 82% with Plasmodium falciparum [2] and 0% with HepG2.

Take `Cc1cnc2ccc(NS(=O)(=O)c3ccc4c(Cl)cccc4c3)cc2c1N1CCNCC1.Cl`: the Inhibition in the assay on Plasmodium falciparum [1] was found to be 100%; in the assay with Plasmodium falciparum [2], 3%; with HepG2 it was 24%.

`CCc1c[nH]c2c(N3CCCS3(=O)=O)cc(C(=O)N[C@@H](Cc3ccccc3)[C@H](O)CNC3CCCCC3)cc12.O=CO`: the Inhibition was determined as 99% with Plasmodium falciparum [1], 89% in the assay with Plasmodium falciparum [2] and 6% with HepG2.

`CC(C)CNCc1cccc(-c2cccc(CN(CCCN3CCN(C)CC3)C(=O)NC3CCCCC3)c2)c1.O=C(O)C(F)(F)F`: the Inhibition in the assay on Plasmodium falciparum [1] turned out to be 100%; with Plasmodium falciparum [2], 84%; with HepG2, 16%.

As for `CC(C)(C)OC(=O)NCc1ccc(Nc2nnc(-c3ccc(OCC(=O)NCc4ccc(C(C)(C)C)cc4)c([N+](=O)[O-])c3)o2)cc1`, the results for the Inhibition with Plasmodium falciparum [1], with Plasmodium falciparum [2] and with HepG2 were 96%, 82% and 10%, respectively.

In the case of `Cc1ccc(-c2nnc3c4ccccc4c(C)nn23)cc1S(=O)(=O)N1CCN(CCO)CC1`, the Inhibition in the assay on Plasmodium falciparum [1] was found to be 85%; with Plasmodium falciparum [2], 62%; in the assay with HepG2 it was 16%.

On to `COc1cc(-c2nc(-c3ccc([N+](=O)[O-])cc3)c(-c3ccccc3)[nH]2)cc(OC)c1O`, for which the figures for the Inhibition in the assay on Plasmodium falciparum [1], with Plasmodium falciparum [2] and in the assay with HepG2 were 98%, 56% and 7%, respectively.

As for `Cl.N=C(N)c1ccc(Nc2nc(Nc3ccc(-c4ccccc4)cc3)ncc2[N+](=O)[O-])cc1`, the Inhibition was found to be 99% with Plasmodium falciparum [1], 35% with Plasmodium falciparum [2] and 11% with HepG2.

Regarding `Cc1cccc(CN2CCN(c3ncc(C(=O)NC4CC4)cc3Cl)CC2)c1.O=C(O)C(F)(F)F`, the values for the Inhibition with Plasmodium falciparum [1], in the assay on Plasmodium falciparum [2] and with HepG2 were 84%, 73% and 2%, respectively.

For the compound `CC(=O)Nc1cc(C(=O)Nc2ccc(C3=NCCN3)cc2)ccc1C(=O)Nc1ccc(C2=NCCN2)cc1.Cl`, the Inhibition in the assay on Plasmodium falciparum [1] amounted to 96%; in the assay with Plasmodium falciparum [2] it was 92%; in the assay on HepG2, 12%.

On to `Clc1ccc(OCc2ccccc2)c(-c2nc(-c3nc4ccc(Cl)cc4[nH]3)cs2)c1`, for which the Inhibition is reported as 99% in the assay with Plasmodium falciparum [1], 60% in the assay with Plasmodium falciparum [2] and 0% with HepG2.

For the compound `COc1cc2nc(NCCn3ccnc3C)nc(NCCc3ccccc3)c2cc1OC`, the Inhibition in the assay with Plasmodium falciparum [1] is on record as 99%; with Plasmodium falciparum [2] it was 0%; in the assay on HepG2, 21%.

Consider `O=C(Nc1ccc(CN2CCCCC2)cc1)c1ccc(COc2ccc([N+](=O)[O-])cc2)o1`, for which the Inhibition with Plasmodium falciparum [1] was determined as 86%; in the assay on Plasmodium falciparum [2] it was 0%; in the assay on HepG2, 12%.

For `Cl.N#Cc1ccc2c(c1)CCN(CCC1CCC(NC(=O)/C=C/c3cc(Br)cs3)CC1)CC2` (stereo not given), the Inhibition in the assay with Plasmodium falciparum [1] is on record as 93%; in the assay on Plasmodium falciparum [2] it was 1%; in the assay on HepG2, 3%.

Regarding `CN(C)c1ccc(-c2ccc(C(=O)NC3CCN(Cc4ccccc4F)CC3)s2)cc1.O=C(O)C(F)(F)F`, the Inhibition in the assay on Plasmodium falciparum [1] is reported as 88%; in the assay on Plasmodium falciparum [2] it was 19%; in the assay with HepG2, 30%.

Take `Cc1cccc2nc(-c3ccc(-c4ccc(CN5CCC(CCN6CCCCC6)CC5)cc4)cc3)[nH]c12.O=C(O)C(F)(F)F`: the Inhibition came out at 100% with Plasmodium falciparum [1], 100% in the assay with Plasmodium falciparum [2] and 99% in the assay on HepG2.

For the compound `CC(C)CCn1c(Sc2ccc(C#N)c([N+](=O)[O-])c2)nnc1-c1ccc(N(C)C)cc1`, the Inhibition with Plasmodium falciparum [1] came to 97%; with Plasmodium falciparum [2] it was 96%; with HepG2, 11%.

As to `c1ccc(COc2ccc(C3CCCCC3)cc2)nc1`, the Inhibition with Plasmodium falciparum [1] is listed as 99%; in the assay with Plasmodium falciparum [2], 1%; with HepG2, 0%.

`Cc1[nH]c(C)c(-c2ccc(OCc3ccccc3)cc2)c(=O)c1Br`: the Inhibition in the assay with Plasmodium falciparum [1] turned out to be 97%; in the assay on Plasmodium falciparum [2] it was 96%; in the assay on HepG2, 19%.

On to `Cl.Clc1cccnc1N1CCN(c2ncccc2Cl)CC1`, for which the values for the Inhibition in the assay on Plasmodium falciparum [1], with Plasmodium falciparum [2] and with HepG2 were 97%, 0% and 2%, respectively.

In the case of `Cl.Nc1c(I)cc(C(=O)Nc2ccc3nc4c(c(N)c3c2)CCCC4)cc1I`, the Inhibition in the assay on Plasmodium falciparum [1] stood at 100%; in the assay on Plasmodium falciparum [2], 99%; in the assay with HepG2 it was 40%.

On to `COc1cc2nc(N3CCC(CNC(=O)c4ccc(-c5ccc(C(=O)N(C)C)cc5C)cc4)CC3)nc(N3CCN(C)CC3)c2cc1OC`, for which the results for the Inhibition in the assay on Plasmodium falciparum [1], in the assay with Plasmodium falciparum [2] and with HepG2 were 88%, 84% and 26%, respectively.

In the case of `COc1ccc(NC(=O)Nc2cccc(-c3ccc(-c4nc5cccc(C)c5[nH]4)s3)c2)cc1`, the Inhibition amounted to 100% in the assay on Plasmodium falciparum [1], 32% in the assay with Plasmodium falciparum [2] and 23% with HepG2.

Regarding `COc1cc(NC(=O)N2CCOC(CCN3CCC(c4ccccc4)CC3)(c3ccc(Cl)c(Cl)c3)C2)cc(OC)c1OC` (stereo not given), the Inhibition with Plasmodium falciparum [1] is reported as 93%; with Plasmodium falciparum [2], 73%; in the assay with HepG2 it was 15%.

As to `CCCN(CCC)CCCCC(C)Nc1c2ccc(Cl)cc2nc2ccc(OC)cc12.Cl` (stereo not given), the values for the Inhibition in the assay with Plasmodium falciparum [1], with Plasmodium falciparum [2] and in the assay on HepG2 were 100%, 100% and 42%, respectively.

With `CCN(CC)CCCC(C)N/C(=N\c1ccccc1Br)Nc1ccc(C#N)cc1O` (stereo not given), the Inhibition in the assay on Plasmodium falciparum [1] is listed as 89%; in the assay with Plasmodium falciparum [2] it was 0%; with HepG2, 4%.

For the compound `Cc1cccc(-n2nc(C)c3c2NC(=O)CC3C(=O)c2ccc(Cl)s2)c1` (stereo not given), the Inhibition with Plasmodium falciparum [1] is given as 92%; in the assay on Plasmodium falciparum [2] it was 85%; with HepG2, 13%.

The record behind these values is ChEMBL document CHEMBL1157539, “Thousands of chemical starting points for antimalarial lead identification” (Nature, 2010).
